This is a sample that favours compounds with a hit; in the whole collection about 1.6% have one here.
KCNQ2 enhance: potentiators of rat KCNQ2 potassium channel. B-score at 10 µM. 310,000 compounds, 0.54% hits. CHO-K1 KCNQ2, FluxOR thallium flux fluorescence; active compounds read high;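 active means fluorescence ratio B-score at least 3 SD of library B-scores, with initial fluorescence B-score within 3 of them, cut at about 5.3 in these data; same plate scores as AID 2156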;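 further: B-score of peak minus minimum over baseline fluorescence ratio after K+ and Tl+ stimulus; positive B-score means potentiation of KCNQ2 with more thallium influx and brighter signal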
Target sequence (O88943 whole entry, looked up): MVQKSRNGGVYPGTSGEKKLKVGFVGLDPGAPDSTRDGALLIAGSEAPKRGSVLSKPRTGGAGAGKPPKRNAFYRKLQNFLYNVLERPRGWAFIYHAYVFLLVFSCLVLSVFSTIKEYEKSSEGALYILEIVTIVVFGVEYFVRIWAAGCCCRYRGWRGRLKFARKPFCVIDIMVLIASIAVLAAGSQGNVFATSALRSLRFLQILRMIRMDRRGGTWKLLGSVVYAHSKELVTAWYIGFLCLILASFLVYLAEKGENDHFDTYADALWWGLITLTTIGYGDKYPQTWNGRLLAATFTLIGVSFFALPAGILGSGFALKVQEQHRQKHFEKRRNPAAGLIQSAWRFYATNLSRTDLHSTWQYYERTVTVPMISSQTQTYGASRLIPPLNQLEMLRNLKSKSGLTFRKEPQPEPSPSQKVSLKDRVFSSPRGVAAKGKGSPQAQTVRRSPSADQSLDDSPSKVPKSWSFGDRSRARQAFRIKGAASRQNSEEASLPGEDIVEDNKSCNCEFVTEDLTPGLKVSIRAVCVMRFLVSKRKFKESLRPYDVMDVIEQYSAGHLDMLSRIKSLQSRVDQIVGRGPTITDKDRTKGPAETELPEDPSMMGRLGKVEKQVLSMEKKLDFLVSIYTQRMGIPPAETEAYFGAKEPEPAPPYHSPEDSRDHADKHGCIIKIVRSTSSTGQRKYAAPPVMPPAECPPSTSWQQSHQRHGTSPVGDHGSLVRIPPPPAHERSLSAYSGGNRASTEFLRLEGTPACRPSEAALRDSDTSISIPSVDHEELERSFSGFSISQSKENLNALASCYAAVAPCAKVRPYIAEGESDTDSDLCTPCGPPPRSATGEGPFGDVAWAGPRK
KCNQ2 block: rat KCNQ2 potassium channel inhibitors, primary screen, cell-based, CHO-K1, FluxOR thallium flux, B-score | Potassium voltage-gated channel subfamily KQT member 2 (Rattus norvegicus), O88943 | 20 min; active compounds read low | B-score at 10 µM | 310,000 compounds, 1.1% hits;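 active means fluorescence ratio B-score at most minus 3 library SDs, with starting brightness B-score within 2 library SDs, cut at about -5.5 in these data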
Each line names hits and unclear results; the compound was inactive in the other large screens.

Cc1cccnc1Nc1nc(-c2ccc(F)cc2)cs1	KCNQ2 block -7.21
COc1ccc(OC)c(C(=O)NC2CCSc3ccccc32)c1 (stereo not drawn)	none (no result: KCNQ2 enhance)
COc1ccc(NC(=O)CN2CCC(NC(=O)c3ccco3)CC2)c([N+](=O)[O-])c1	none (no result: KCNQ2 enhance)
O=C(COc1cc(Cl)c(Cl)cc1Cl)Nn1cnnc1	none (no result: KCNQ2 enhance)
O=C(NC(=S)Nc1nc2ccccc2s1)c1ccco1	KCNQ2 enhance 8.1
CCn1cc2nc(SCC(=O)Nc3ccccc3F)n(Cc3ccccc3)c(=O)c2n1	none (no result: KCNQ2 enhance)
Cc1nc(Nc2ccc(Cl)cc2)c(C#N)c(=O)[nH]1	none
Cc1ccc(C2(c3ccc(C)cc3)CC2C(=O)Nc2ccc([N+](=O)[O-])cc2O)cc1 (stereo not drawn)	KCNQ2 block -7.76
Cc1cc(C)cc(N(CC(=O)N2CCN(c3ccccc3)CC2)S(=O)(=O)c2c(C)noc2C)c1	KCNQ2 block -6.5
Cc1cccc(C)c1OCc1cc(C(=O)N(C)CCc2ccccn2)no1	none (no result: KCNQ2 enhance)
CC(NC(=O)Cc1cccs1)C(c1cccs1)N1CCN(c2ccccc2)CC1 (stereo not drawn)	KCNQ2 enhance 8.25
O=C(NCc1ccccc1OC(F)(F)F)C1CCC(=O)N(Cc2cccc(F)c2)C1 (stereo not drawn)	none (no result: KCNQ2 enhance)
CN(Cc1c(C(=O)N/N=C/c2cccs2)nnn1-c1nonc1N)c1ccccc1	none (no result: KCNQ2 enhance)
COCC1CCN(C(=O)c2cc(COc3ccccc3SC)on2)C1 (stereo not drawn)	none
CN1c2ccccc2C(C)(C)C12C=Cc1cc(O)ccc1O2 (stereo not drawn)	KCNQ2 block -7.1
CC(C)C(c1nnnn1Cc1ccccc1)N1CCN(Cc2ccc3c(c2)OCO3)CC1 (stereo not drawn)	none (no result: KCNQ2 enhance)
CC(C)c1nc2sc3c(=O)[nH]c(=S)[nH]c3c2c2c1CCC2	none
CCOC(=O)C1CCCN(C(=O)c2cccc(S(=O)(=O)N(Cc3ccccc3)c3ccccc3OC)c2)C1 (stereo not drawn)	none (no result: KCNQ2 enhance)
COc1ccc(NC(=O)OCCn2c([N+](=O)[O-])cnc2C)cc1	none
COc1ccc(Nc2ncnc3ccccc23)cc1	none
O=C(NCc1ccccc1)c1cccc(COc2ccc(Cl)cc2)c1	none (no result: KCNQ2 enhance)
Cc1ccc(S(=O)(=O)Nc2cc(C)c(O)c(Sc3n[nH]c(C)n3)c2)cc1	none (no result: KCNQ2 enhance)
O=C(/C=C/c1ccc(OC(F)F)cc1)Nc1cccc(S(=O)(=O)NC2=NCCCCC2)c1	none
O=C(COc1ccc2c3c(c(=O)oc2c1)CCC3)Nc1ccccn1	none (no result: KCNQ2 enhance)
COc1cc(CNc2ccc(C(=O)O)cc2)cc(Br)c1OCC(=O)NC(C)(C)C	none (no result: KCNQ2 enhance)
COC(=O)C1=C(Cn2cnc3ccccc32)NC(=O)NC1c1cc(C)ccc1C (stereo not drawn)	none
O=C(O)c1ccc(COc2c(F)c(F)cc(F)c2F)cc1	KCNQ2 block -9
COc1ccc(/C=C/C(=O)NC(CCSC)C(=O)O)cc1 (stereo not drawn)	none
COc1cccc(NC(=O)CN(C)C(=O)c2cc(-c3ccco3)nc3ccccc23)c1	none (no result: KCNQ2 enhance)
OCCN1CCN(CC(O)COc2ccc(C34CC5CC(CC(C5)C3)C4)cc2)CC1 (stereo not drawn)	KCNQ2 block -7.1
Cc1cccc(OCC(=O)Nc2ccccc2N2CCCC2)c1C	none (no result: KCNQ2 enhance)
Cc1cc(C)c(C#N)c(OCC(=O)c2ccccc2)n1	none
O=C(c1cnn2c(C(F)(F)F)cc(-c3ccco3)nc12)N1CCCCCC1	none
COc1ccc(-c2n(Cc3ccccc3)c3ccccc3[n+]2Cc2ccccc2)cc1	KCNQ2 block -6.04
CCN(Cc1ccccc1)S(=O)(=O)c1ccc2c(c1)NC(=O)CC(=O)N2	none (no result: KCNQ2 enhance)
COC(C[C@H]1O[C@H]1[C@@H](O)[C@@H](C)OCc1ccccc1)OC	none
CCc1ccc(-c2cc3c(=O)n(CC(=O)N4CCCCCC4)nc(C)n3n2)cc1	none (no result: KCNQ2 enhance)
CCn1nc(NC(=O)c2ccccn2)c2cc3cc(C)ccc3nc21	none
CC(C)C(NS(=O)(=O)c1cccc2nsnc12)C(=O)NC1CCCCC1C (stereo not drawn)	none (no result: KCNQ2 enhance)
CNC(=S)Nc1sc2c(c1C(=O)OC)CCC2	KCNQ2 enhance 5.6
COc1ccc2cc(C#N)c(SCC(=O)NNC(=O)Cc3ccccc3)nc2c1	KCNQ2 block -6.2
CCn1cc(Cl)c(C(=O)NNC(=O)CCn2ccc([N+](=O)[O-])n2)n1	none (no result: KCNQ2 enhance)
CCCCCCNc1nc(NCc2ccco2)nc(OCC)n1	KCNQ2 block -6.06
O=c1c2ccccc2nc(SCc2cc([N+](=O)[O-])cc3c2OCOC3)n1-c1ccccc1	KCNQ2 block -6.1
Cc1ccc(Cl)cc1N1CCN(C(=O)C(C)n2ncn3cccc3c2=O)CC1 (stereo not drawn)	KCNQ2 block -5.8
COc1cccc(OCc2ccc(C(=O)NCC3CCCO3)cc2)c1 (stereo not drawn)	none (no result: KCNQ2 enhance)
CN(C)c1nc(N/N=C/c2c[nH]c3ccccc23)nc(N2CCOCC2)n1	none
CN(C)S(=O)(=O)c1cccc(NC(=O)CC23CC4CC(CC(C4)C2)C3)c1	none
CC(C)Oc1cccc(C(=O)C2CCCN(Cc3ccc(Oc4ncccn4)cc3)C2)c1 (stereo not drawn)	KCNQ2 block -7.8
CCc1nc(N2CCN(Cc3ccc4c(c3)OCO4)CC2)c2oc3ccccc3c2n1	KCNQ2 block -6.5
COc1cccc(/C=N/NC(=O)CSc2ccccc2C)c1O	KCNQ2 enhance 9.4
CCCN(/C=N/c1sc2c(c1C#N)CCCCC2)CCC	KCNQ2 block -7.91
Cc1csc2nc(CNC(=O)c3cccc(C(F)(F)F)c3)cn12	KCNQ2 block -6.2
COc1ccccc1CNC(=O)COc1ccc(S(=O)(=O)N2CCOCC2)cc1C	none (no result: KCNQ2 enhance)
COC(=O)c1ccc(-n2c(CCC(=O)O)ccc2-c2ccccc2)cc1	none (no result: KCNQ2 enhance)
C/C(=C\C(=S)Nc1ccccc1)Nc1ccc2ccccc2c1	KCNQ2 block -6.3
CC(Nc1ccccc1N1CCCCC1)C(=O)N1CCc2ccccc21 (stereo not drawn)	none (no result: KCNQ2 enhance)
CCCc1nc(NCc2ccccc2)c(C#N)c2c1CCCC2	none (no result: KCNQ2 enhance)
COC(=O)c1cc(F)c(-n2cncn2)c(F)c1	none
O=C(COc1ccccc1)N=C1SC2CS(=O)(=O)CC2N1Cc1ccccc1 (stereo not drawn)	none (no result: KCNQ2 enhance)
CCc1cc(=O)oc2cc(C)cc(OCC(=O)N3CCC(C(=O)O)CC3)c12	none
Cc1ccccc1S(=O)(=O)Cc1ccc(C(=O)NCCCOC(C)C)o1	none (no result: KCNQ2 enhance)
Cc1nn(C(C)(C)C)c(OC(=O)c2ccc(Br)o2)c1Sc1ccccc1	none (no result: KCNQ2 enhance)
O=C(O)c1cc(-c2ccc(Br)s2)nc2ccccc12	none (no result: KCNQ2 enhance)
COc1ccc2[nH]c3c(c2c1)CCN1C(=O)N([C@@H](C)C(=O)NCCc2ccc(F)cc2)C(=O)[C@]31C	KCNQ2 block -7
Cc1ccc(Cn2ncc3c(N4CCN(Cc5ccc(Cl)cc5)CC4)ncnc32)cc1	none (no result: KCNQ2 enhance)
Cc1cccc(OCC(=O)Nc2ccccc2C(F)(F)F)c1	none (no result: KCNQ2 enhance)
Clc1cccc(Cl)c1COn1nnc2ccccc21	none (no result: KCNQ2 enhance)
O=C(c1ccc2c(c1)OCO2)C1CCCN(Cc2cccc(C(F)(F)F)c2)C1 (stereo not drawn)	none (no result: KCNQ2 enhance)
CCOc1cc(N2CCOCC2)c(OCC)cc1NC(=O)Cc1ccc(OC)c(OC)c1	none (no result: KCNQ2 enhance)
COc1cc(-c2cc(C(=O)Nc3cccc(C(C)=O)c3)c3ccccc3n2)cc(OC)c1OC	KCNQ2 block -5.6
COc1ccccc1CNCc1cc(Br)ccc1OC	none
COc1ccc(C2Nc3ccccc3C(=O)N2Cc2ccco2)cc1COc1ccc([N+](=O)[O-])cc1 (stereo not drawn)	KCNQ2 block -6.8
Cc1ccc(S(=O)(=O)N2CCN(c3nc4ccccc4nc3-n3nc(C)cc3C)CC2)cc1	KCNQ2 block -6
CCCc1cc(C(=O)N2CCN(c3ccccc3C)CC2)cs1	KCNQ2 block -5.7
O=C(NCc1cccnc1)c1cn(-c2ccccc2)nc1-c1ccccc1	none (no result: KCNQ2 enhance)
